# Results: PubChem BioAssay
# Active and inactive are the calls of the source.
# Assay: viability profiling in MM1S myeloma cells – cell-based, resazurin fluorescence, basal, 24 h, PK04 Diversity Set, profiling panel (AID 1174);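 also: MM1S multiple myeloma cell line; test concentration not given here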
# Settings: higher = more signal, called active from +8 up or from −8 down
row,Structure (SMILES),z-score
1,COC(=O)[C@@]1(Cc2ccc(OC)cc2)[C@H]2c3cc(C(=O)N4CCCC4)n(CCc4ccccn4)c3C[C@H]2CN1C(=O)c1ccccc1,-1.55 (inactive)
2,CC(=O)N1Cc2ccccc2C[C@@]2(N=C(c3ccc(OCCCO)cc3)O[C@H]2c2ccccc2)C1=O,-4.82 (inactive)
3,CC(C)NC(=O)[C@@]1(c2ccc([N+](=O)[O-])cc2)CC(=O)N(C(C)C)[C@@H]1c1ccc(CO)cc1,-0.972 (inactive)
4,CC(C)C(O)C1C=CC2C(=O)N(C)C(=O)C2N1N1CCCCC1 (stereo not given),-0.82 (inactive)
5,CCCC[C@@H]1C[C@H]1[C@@H](NC(=O)c1ccccc1)c1ccccc1,-0.694 (inactive)
6,CCN(CC)c1ccc(N2CC=CC34O[C@@H]5/C=C\CCCOC(=O)C5[C@H]3C(=O)N(CCCO)[C@@H]4C2=O)cc1 (stereo not given in full),0.481 (inactive)
7,COc1ccc(C(O)C2C=CC3C(=O)N(c4ccccc4)C(=O)C3N2Nc2ccccc2)c2ccccc12 (stereo not given),-1.42 (inactive)
8,O=[N+]([O-])c1ccc(C[n+]2ccc(CCCO)cc2)o1,-1.27 (inactive)
9,C[N+](C)(C)CCCCNC(=O)[C@H]1C[C@H]2C(=O)N3CCC[C@H]3C(=O)N2[C@H]1c1ccc(O)cc1,-1.13 (inactive)
10,COCCOC(=O)N1C(=O)[C@@]2(c3ccccc31)[C@H](C(=O)N1CCCCCCC1)[C@H]1C(=O)O[C@H](c3ccccc3)[C@H](c3ccccc3)N1[C@@H]2c1ccccc1OCCO,-0.89 (inactive)
11,C=CCC(OC(C)=O)[C@@H]1[C@@H](N(Cc2ccc(-c3ccccc3)cc2)C(=O)c2ccc(C)cc2)c2cc(OCCCO)ccc2N1C(=O)Cc1ccc(OC)cc1 (stereo not given in full),1.02 (inactive)
12,COC(=O)[C@@]1(Cc2ccc(OC)cc2)[C@H]2c3cc(C(=O)N4CCCC4)n(C[C@H](O)CO)c3C[C@H]2CN1C(=O)c1ccccc1,-0.579 (inactive)
13,O=C1O[C@H](c2ccccc2)[C@H](c2ccccc2)N2[C@H]1[C@@H](C(=O)NC[C@H](O)c1ccccc1)[C@]1(C(=O)Nc3ccc(C#CC4=CCCCC4)cc31)[C@H]2c1ccc(O)cc1,-1.78 (inactive)
14,COc1ccc([Si](C)(C)[C@@H]2[C@@H](CCO)O[C@]3(C(=O)N(Cc4ccccc4)c4ccc(N(C=O)c5ccccc5)cc43)[C@H]2C)cc1,-1.54 (inactive)
15,COc1cc(NN2C(C(O)c3ccccc3)C=CC3C(=O)N(c4ccccc4)C(=O)C32)cc(OC)c1OC (stereo not given),-0.417 (inactive)
16,CN(C)CCCCNC(=O)[C@@H]1C[C@@H]2C(=O)N[C@@H](CCCCN)C(=O)N2[C@@H]1c1cccc(OCCO)c1,-0.332 (inactive)
17,COc1c(C)cc(-c2cc3c(c(-c4ccccc4)n2)[Si](C(C)C)(C(C)C)O[C@H]3c2ccccc2)cc1C,-0.477 (inactive)
18,[N-]=[N+]=NCc1ccccc1C[C@]1(C(=O)NCc2ccccc2)COC(c2ccc(OCCCO)cc2)=N1,-5.64 (inactive)

row,Structure (SMILES),z-score
1,C=CCOC(=O)[C@@H]1[C@H]2C(=O)O[C@H](c3ccccc3)[C@H](c3ccccc3)N2[C@H](c2ccc(OCCOC(=O)[C@H]3C[C@H]4C(=O)N[C@@H](CCCC[N+](C)(C)C)C(=O)N4[C@H]3c3cccc(OCCO)c3)cc2)[C@@]12C(=O)Nc1ccc(I)cc12,-1.05 (inactive)
2,O=C1OCC=C[C@H]2OC34C=CCN(c5ccc(Cl)cc5)C(=O)[C@H]3N(CCCO)C(=O)[C@@H]4[C@@H]12 (stereo not given in full),-0.393 (inactive)
3,O=c1cccc(-c2ccccc2)o1,0.0841 (inactive)
4,C=C(COC)C(=O)CC[C@H](OC(=O)c1cccnc1)c1ccccc1OCCO,-3.06 (inactive)
5,CCCCCN1CC=CC23O[C@@H]4C=CCCOC(=O)C4[C@H]2C(=O)N(CCCO)[C@@H]3C1=O (stereo not given in full),0.435 (inactive)
6,CCN(CC)c1ccc(N2CC=CC34O[C@@H]5C=CCOC(=O)[C@@H]5[C@H]3C(=O)N(CCCCCO)[C@@H]4C2=O)cc1 (stereo not given in full),1.08 (inactive)
7,C#C[C@H]1Oc2ccccc2S(=O)(=O)N2CCC[C@@H]12,-0.482 (inactive)
8,O=C1C2C=CC(C(O)c3ccc(B(O)O)cc3)N(Nc3ccc([N+](=O)[O-])cc3)C2C(=O)N1c1ccccc1 (stereo not given),-0.307 (inactive)
9,O=C1OCCC/C=C\[C@H]2OC34C=CCN(CCN5CCOCC5)C(=O)[C@H]3N(CCO)C(=O)[C@@H]4C12 (stereo not given in full),-0.562 (inactive)
10,CC(=O)n1cc(C(O)C2C=CC3C(=O)N(c4ccccc4)C(=O)C3N2Nc2ccc(C#N)cc2)c2ccccc21 (stereo not given),-0.897 (inactive)
11,COc1ccc(C(=O)Nc2cccc(CN3C(=O)[C@@]4(O[C@@H](CCn5cc([C@H](O)c6ccccc6)nn5)[C@H]([Si](C)(C)c5ccc(OC)cc5)[C@H]4C)c4ccccc43)c2)cc1,-6.53 (inactive)
12,COC(=O)[C@@]1(Cc2ccc(F)cc2)[C@H]2c3cc(C(=O)N4CCCC4)n(CCc4ccc(OC)c(Br)c4)c3C[C@H]2CN1C(=O)c1ccccc1,-2.83 (inactive)
13,CC(C)N1C(=O)c2ccccc2[C@](C)(C(=O)NC2CC2)[C@@H]1c1ccc(CO)cc1,0.192 (inactive)
14,CCCNC(=O)[C@@]1(C)c2ccccc2C(=O)N(Cc2ccc(OC(F)(F)F)cc2)[C@H]1c1ccc(CO)cc1,-0.0521 (inactive)
15,C=CCC(OC(C)=O)[C@@H]1[C@@H](N(Cc2ccc(-c3cccc(C(F)(F)F)c3)o2)C(=O)Cc2ccc(OC)cc2)c2cc(OCCCO)ccc2N1C(=O)Cc1ccc(OC)cc1 (stereo not given in full),1.08 (inactive)
16,COC(=O)[C@@]1(Cc2ccccc2)[C@H]2c3cc(C(=O)N(C)C)n(Cc4cc(F)c(F)c(F)c4)c3C[C@H]2CN1C(=O)c1ccccc1,-0.402 (inactive)
17,C=C(C)[C@@H]1CC=C(C(O)C2C=CC3C(=O)N(Cc4ccccc4)C(=O)C3N2n2cnnc2)CC1 (stereo not given in full),-0.893 (inactive)
